Data on 5 molecules can be found in PubChem BioAssay (NCATS).

The nature of experiment [1]: Cell Viability - BJ (AID 421; calls by dose curve;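 further: potency means the concentration at half of the fitted maximal effect; cells exposed to compound for 40 hours at 37 °C before readout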). The note with it: BJ fibroblast viability, qHTS. A digest of the protocol:
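Cytotoxicity as drop in intracellular ATP (CellTiter-Glo, 20 min RT) after 40 hr compound exposure of BJ fibroblasts at 37 °C. Titrations scaled between DMSO and 100 uM tamoxifen, Hill-fitted for AC50.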
Background: In qHTS, concentration-response curves come from the screen itself.

A short description of experiment [2]: Cell Viability - Jurkat (AID 426;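 active means dose-dependent loss of cell ATP signal giving a full or clear fitted curve, ranked by lower potency value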;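 further: potency means the concentration at half of the fitted maximal effect; cells exposed to compound for 40 hours at 37 °C before ATP read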). The note with it: qHTS. A digest of the protocol:
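Cytotoxicity taken as drop in cellular ATP (CellTiter-Glo luminescence, 20 min room temperature) after 40 hr, 37C treatment of 5000 Jurkat Clone E6-1 cells per well; concentration-response fitted with Hill equation for AC50.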

A short description of experiment [3]: Cell Viability - Hek293 (AID 427;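 active means compounds whose dose-response curve shows a full or clear partial loss of cell viability, called from curve shape rather than a numeric limit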;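 further: potency means the concentration at half of the fitted maximal effect; cells exposed to compound for 40 hours at 37 °C before reading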). The note with it: qHTS. A digest of the protocol: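 Luminescent ATP content (CellTiter-Glo, 20 min at room temperature) was measured after a 40 hr, 37 °C compound exposure of HEK293 cells. AC50 values came from Hill-equation fits of qHTS concentration-response data normalized to DMSO and 100 uM tamoxifen.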
Experiment [4] can be described thus: Cell Viability - HepG2 (AID 433; calls by dose curve;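 further: potency means the concentration at half of the fitted maximal effect; potency for ATP loss meaning cytotoxicity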). The note with it: qHTS. A digest of the protocol: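 HepG2 hepatocellular carcinoma cells (1500/well) were treated with compounds for 40 h at 37 °C in complete medium; intracellular ATP was read by CellTiter-Glo luminescence. Data were normalized to DMSO and 100 uM tamoxifen, and AC50 came from Hill fits.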
Experiment [5] is described as follows: Cell Viability - MRC5 (AID 434; calls by dose curve;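 further: potency means the concentration at half of the fitted maximal effect; potency reflects cytotoxicity seen as loss of intracellular ATP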). The note with it: MRC5 lung fibroblast viability, qHTS. A digest of the protocol: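 AC50 values come from Hill-equation fits of intracellular ATP loss, measured by CellTiter-Glo luminescence. Normal lung fibroblasts (MRC5) had 40 hr compound treatment at 37 C, normalized between DMSO and 100 uM tamoxifen.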
The nature of experiment [6]: Cell Viability - SK-N-SH (AID 435; calls by dose curve; further: potency means the concentration at half of the fitted maximal effect). The note with it: SK-N-SH neuroblastoma cell viability qHTS. A digest of the protocol: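 SK-N-SH human neuroblastoma cells (1500/well) were exposed to compounds in complete medium for 40 h at 37 °C, and intracellular ATP was then measured by CellTiter-Glo luminescence. AC50 was taken from Hill fits, normalized to DMSO and 100 uM tamoxifen.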

The target of experiment [7] is Mitogen-activated protein kinase 10 (Mus musculus) (UniProt Q61831). Put plainly: JNK3 AlphaScreen Assay (AID 530; active means well fitted curve in either direction with a large enough effect, not every such curve was filed as active;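 further: kinase came from lysate of stimulated human HepG2 cells; signal reports phosphorylation of biotinylated GST-cJun 1-79 at Ser73 with 10 µM ATP; on the % scale 0 is the no-effect control and ±100 the full control effect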). The note with it: JNK3 lysate, c-Jun phosphorylation; series mostly up to 57.1 µM. A digest of the protocol: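 qHTS titrations with 15 min compound pre-incubation before adding ATP (10 uM final). Read-out: AlphaScreen of Ser73-phosphorylated biotin-GST-cJun using HepG2 lysate JNK3 activated by IL-1β and TNFα.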
A general note: Bead proximity is the source of the signal in Alpha formats.

Experiment [8] is described as follows: Cell Viability - N2a (AID 540).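 Further: plate controls were DMSO alone for no effect and tamoxifen control for full effect; nearly all actives have a fitted effect of over 45% in size.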 The note with it: N2a mouse neuroblastoma cell viability; activity change, negative = cytotoxicity: at 92.2 µM (top of the series). A digest of the protocol:
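CellTiter-Glo ATP luminescence, read 20 min after reagent at room temperature, reported viability following 40 h compound treatment at 37 °C. N2a mouse neuroblastoma cells seeded 1500/well; Hill equation gave AC50.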

Experiment [9] is described as follows: Cell Viability - NIH 3T3 (AID 541). Further: nearly all actives have a fitted effect of over 25% in size. Further: potency means the concentration at half of the fitted maximal effect.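 On activity change, negative = cytotoxicity: plate controls were DMSO alone for no effect and tamoxifen positive control for full effect.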 The note with it: NIH 3T3 cell viability, qHTS; activity change, negative = cytotoxicity: at 92.2 µM (top of the series). An outline of the steps:
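Intracellular ATP (CellTiter-Glo luminescence, 20 min at room temperature) measured after 40 hr compound exposure at 37 °C of 1000 NIH 3T3 mouse fibroblasts/well in complete medium; AC50 derived by Hill-equation modelling of qHTS concentration-response curves.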

Experiment [10] can be described thus: Cell Viability - HUV-EC-C (AID 542). Further: on the % scale 0 is the no-effect control and ±100 the full control effect; nearly all actives have a fitted effect of over 35% in size. The note with it: HUV-EC-C endothelial cell viability, qHTS; series mostly up to 92.2 µM. A digest of the protocol: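 CellTiter-Glo luminescence measured ATP loss in HUV-EC-C cells (1000/well) after 40 hr compound exposure at 37 °C, in complete culture medium. Concentration-response data were Hill-fitted to give AC50.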
The nature of experiment [11]: Cell Viability - H-4-II-E (AID 543). Further: on the % scale 0 is the no-effect control and ±100 the full control effect; nearly all actives have a fitted effect of over 35% in size. The note with it: H-4-II-E rat hepatoma viability; series mostly up to 92.2 µM. A digest of the protocol:
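CellTiter-Glo luminescence (intracellular ATP) measured after 40 h compound exposure at 37 °C in H-4-II-E rat hepatoma cells seeded at 1500/well. Values are AC50s fitted with the standard Hill equation.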

Experiment [12] can be described thus: Cell Viability - SH-SY5Y (AID 544). Further: nearly all actives have a fitted effect of over 55% in size. The note with it: SH-SY5Y neuroblastoma cell viability; viability change, negative = cytotoxic: at 92.2 µM (top of the series). A digest of the protocol: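 Cytotoxicity measured via ATP-dependent luciferase luminescence (CellTiter-Glo) following 40 h, 37 °C exposure of 1500 SH-SY5Y cells per well. Concentration-response data were fitted with the standard Hill equation to give AC50.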

Experiment [13] can be described thus: Cell Viability - Renal Proximal Tubule (AID 545). Further: nearly all actives have a fitted effect of over 40% in size. The note with it: renal proximal tubule cells viability, primary cells of rat origin; series mostly up to 91.7 µM. An outline of the steps: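 Primary rat renal proximal tubule cells (1000/well) were treated with compounds for 40 hr at 37 °C in complete medium. Intracellular ATP was measured by CellTiter-Glo luminescence, and AC50 values came from Hill-equation fits of concentration-response data.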

The nature of experiment [14]: Cell Viability - Mesenchymal (AID 546).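 Further: cells exposed to compound for 40 hours before reading.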 The note with it: mesenchymal cells viability, qHTS; series mostly up to 91.7 µM. An outline of the steps: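 CellTiter-Glo luminescence (intracellular ATP, 20 min room temperature) after 40 hr compound exposure at 37 °C of 1000 glomerulus-derived human kidney mesenchymal cells/well; AC50 values obtained by fitting qHTS concentration-response data to the Hill equation.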

Experiment [15] is described as follows: Cellular Toxicity (caspase-3) HepG2 (AID 654).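 Further: cells exposed to compound for 16 hours before reading; 0% = DMSO alone and 100% = caspase signal from 100 µM tamoxifen.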 The note with it: HepG2 caspase-3 activation, luminescence; series mostly up to 92.2 µM. A digest of the protocol: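 Caspase 3/7 activation is measured as a luminescence increase (aminoluciferin substrate) after 16 h compound exposure of human hepatocarcinoma HepG2 cells. AC50 values are Hill fits, scaled between DMSO baseline and 100 uM tamoxifen stimulation.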

Experiment [16] in a line: Cellular Toxicity (caspase-3) Jurkat (AID 655).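 Further: cells exposed to compound for 16 h at 37 °C before reading.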 The note with it: Jurkat caspase-3 activation, luminescence; caspase-3 activation: at 92.2 µM (top of the series), DMSO = 0%, tamoxifen = 100%. A digest of the protocol:
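Jurkat cells (5000/well) in complete medium were treated with compounds for 16 hr at 37 °C, then Caspase-Glo 3/7 luminescence was read after 20 min at room temperature. Data normalized to DMSO (basal) and 100 uM tamoxifen (100%); AC50 from Hill fit.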

Experiment [17] can be described thus: Cellular Toxicity (caspase-3) HUV-EC-C (AID 656). The note with it: HUV-EC-C cells, caspase-3 activation (apoptosis), vehicle = 0, 100 µM tamoxifen = 100%; series mostly up to 92.2 µM. A digest of the protocol:
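HUV-EC-C endothelial cells, 1000/well, were pre-incubated 5 hr at 37°C, then exposed to compounds for 16 hr at 37°C. Caspase-Glo 3/7 luminescence was read after 20 min at room temperature. AC50 came from Hill fits, normalized to DMSO and 100 uM tamoxifen.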

Experiment [18] in a line: Cellular Toxicity (caspase-3) SHSY5Y (AID 657). The note with it: SH-SY5Y caspase-3 activation, DMSO zero, 10 µM staurosporine = 100%; series mostly up to 91.7 µM. A digest of the protocol:
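SH-SY5Y human neuroblastoma cells (1500/well) were treated with compounds for 16 h at 37 °C, then Caspase-Glo 3/7 luminescence was read after 1 h at room temperature. Data normalized to DMSO and 10 uM staurosporine; AC50 from Hill fits.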

A short description of experiment [19]: Cellular Toxicity (caspase-3) BJ (AID 658). The note with it: BJ fibroblasts, luminescence, normalized: DMSO 0%, staurosporine 100%; series mostly up to 91.7 µM. A digest of the protocol: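 Caspase-Glo 3/7 luminescence, read 1 hr after reagent at room temperature, in normal BJ fibroblasts exposed 16 hours at 37 °C. AC50 values from Hill-equation concentration-response, scaled between DMSO basal and 10 uM staurosporine as 100%.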

Experiment [20] is described as follows: Cellular Toxicity (caspase-3) MRC-5 (AID 659). The note with it: MRC-5 cells, luminescence, normalized: DMSO 0%, 10 µM staurosporine 100%; series mostly up to 91.7 µM. An outline of the steps: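 Luminescent Caspase-Glo 3/7 read-out (1 h, room temperature) after a 16 h, 37 °C compound exposure of MRC-5 lung fibroblasts at 1500 cells/well. Concentration-response AC50 from Hill equation; 0% DMSO, 100% 10 uM staurosporine.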

A number with no mark means an inactive call. Inconclusive results are not listed. Activity calls are given as the source filed them. Unless noted, the call rests on the fitted dose curve; in most records, active means well fitted curve in the direction sought with a large enough effect; inconclusive means small, poorly fitted or top-dose-only effect, or another doubt; inactive means no such curve, though single readings can be large; an effect the other way counts as inactive or inconclusive.

For the molecule `Nc1cccc2c(=O)[nH][nH]c(=O)c12`, the Potency in [1], in experiment [2], in [3], in experiment [4], in [5] and in [6] was greater than 92 µM each time. Moreover, the molecule was classed as inactive in experiment [7], in experiment [17], in experiment [18], in experiment [19] and in experiment [20]. Besides, the activity change, negative = cytotoxicity in experiment [8] was 9.7%. Also, the Potency entry in experiment [9], in experiment [10], in [11], in experiment [12], in experiment [13] and in experiment [14] was “inactive” in each case. In addition, the Potency entry in experiment [15] is “inactive”. The caspase-3 activation in [16] is 0.167%.

For the molecule `O=C(Cl)c1c(Cl)cccc1Cl`, the Potency in [1], in experiment [2], in experiment [3], in experiment [4], in experiment [5] and in experiment [6] was greater than 92 µM in each case. In addition, the call in experiment [7], in experiment [17], in experiment [18], in experiment [19] and in [20] was inactive. Besides, the activity change, negative = cytotoxicity in experiment [8] is 1.05%. For the same molecule, the Potency entry in [9], in experiment [10], in experiment [11], in experiment [12], in [13] and in [14] was “inactive” each time. The caspase-3 activation in experiment [16] is 2.4%.

For the molecule `NCCCCCCN`, the Potency in experiment [1], in [2], in experiment [3], in experiment [4], in experiment [5] and in [6] was greater than 92 µM in each case. Besides, the call in experiment [7], in experiment [17], in [19] and in experiment [20] was inactive. For the same molecule, in experiment [8], the activity change, negative = cytotoxicity is -4.05%. Besides, the Potency entry in [9], in [10], in [11], in [12], in [13] and in experiment [14] was “inactive” in each case. In experiment [15], the Potency result was “inactive”. Moreover, the caspase-3 activation in experiment [16] was -1.28%.

As to `CCN(C(=O)N(CC)c1ccccc1)c1ccccc1`, the Potency in experiment [1], in [2], in experiment [3], in experiment [4], in experiment [5] and in experiment [6] was greater than 92 µM throughout. Moreover, the Potency in experiment [9] was 7.94 µM (active). Further, the molecule was called inactive in experiment [7], in experiment [17], in experiment [18], in experiment [19] and in experiment [20]. For the same molecule, in [8], the activity change, negative = cytotoxicity was -13.7%. The Potency result in experiment [10], in experiment [11], in [12], in experiment [13] and in [15] was “inactive” in each case.

For the molecule `Cc1cc(C)cc(N)c1`, the Potency in experiment [1], in [2], in experiment [3], in experiment [4], in [5] and in experiment [6] was greater than 92 µM in each case. Besides, the call in experiment [7], in experiment [17], in experiment [18], in experiment [19] and in experiment [20] was inactive. In experiment [8], the activity change, negative = cytotoxicity was 0.732%. The Potency result in experiment [9], in experiment [10], in [11], in [12], in [13] and in experiment [15] was “inactive” each time. Moreover, in experiment [16], the caspase-3 activation was 0.537%.
